Reference: PubChem BioAssay AID624169 (The Scripps Research Institute Molecular Screening Center, 2012)
The whole screen tested about 360,000 compounds, of which about 2,400 (0.67%) were called active. The sample as a whole holds a higher share of actives than the screen did. A number with no mark means an inactive call.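 The calls were made as follows: active = activation above a run cutoff, the mean activation of all tested compounds plus 3 SD (cut at about 14% in these data); inactive = the rest.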

What follows are molecules tested against 5-hydroxytryptamine receptor 2A (Mus musculus) (UniProt P35363) (assay: activation of mouse 5-HT2A receptor – cell-based, luminescence, primary screen (AID 624169;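 also: 0% = plate median of compound wells and 100% = 30 µM serotonin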)). Conditions: CHO-K1 mHTR2A beta-arrestin complementation, at 7.6 µM, hits give high values, percent of 30 µM serotonin response.
Sequence of 5-hydroxytryptamine receptor 2A (Mus musculus) (P35363 whole entry, looked up): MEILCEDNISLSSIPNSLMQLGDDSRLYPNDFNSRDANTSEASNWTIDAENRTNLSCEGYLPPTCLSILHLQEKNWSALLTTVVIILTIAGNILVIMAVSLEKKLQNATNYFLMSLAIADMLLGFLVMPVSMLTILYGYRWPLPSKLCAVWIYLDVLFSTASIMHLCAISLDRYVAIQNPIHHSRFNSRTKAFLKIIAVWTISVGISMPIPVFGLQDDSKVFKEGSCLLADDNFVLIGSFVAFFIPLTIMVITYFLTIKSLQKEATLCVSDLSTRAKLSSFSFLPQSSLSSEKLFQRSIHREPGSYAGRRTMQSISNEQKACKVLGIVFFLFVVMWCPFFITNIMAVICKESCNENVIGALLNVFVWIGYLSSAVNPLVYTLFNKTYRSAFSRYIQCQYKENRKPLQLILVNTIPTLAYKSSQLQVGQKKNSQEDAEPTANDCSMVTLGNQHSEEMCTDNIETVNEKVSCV

SMILES	activation
CCOc1ccc(/C(O)=C2\C(=O)C(=O)N(c3ccc(OC)cc3)C2c2ccccc2[N+](=O)[O-])cc1 (configuration not stated)	23.9% (active)
NNc1cccc(C=Cc2ccccc2)cc1=O	15.7% (active)
COc1ccc(-c2nnc(SC(C)C(=O)NC3CC3)o2)cc1 (configuration not stated)	-2.06%
CCCCNC(=O)C[C@@H]1C[C@@]2(C(=O)OCC)CCC=C2N(Cc2ccco2)C1=O	-3.77%
C/C(=N/NC(=O)c1ccc(Br)o1)c1ccc(C)o1	0.28%
O=[N+]([O-])c1cccc(S(=O)(=O)N2CCCCCC2)c1	-1.72%
O=C1Cc2cc(S(=O)(=O)Nc3cccc(F)c3)ccc2N1	-4.43%
O=C(OCC(=O)N1CCOCC1)c1ccc(N2CCOCC2)c([N+](=O)[O-])c1	-5.4%
COc1ccc2[nH]c(C)c(CCN(Cc3cccs3)C(=S)Nc3ccccc3OC)c2c1	10.5%
CCCCC1N2CC3([N+](=O)[O-])CN1CC([N+](=O)[O-])(C2)C3(C)C (configuration not stated)	-2.15%
CC(C(=O)N1CCc2ccccc21)N(C)CC(=O)Nc1ccc(F)cc1 (configuration not stated)	-3.41%
Cc1ccc(CN2CC(N3CCC(Cc4ccccc4)CC3)CS2(=O)=O)cc1 (configuration not stated)	-4.23%
O=C(NCc1ccco1)c1cnn2c(C(F)(F)F)cc(-c3ccco3)nc12	0.02%
O=C(CSc1nnc(-c2ccncc2)o1)Nc1cccc(Cl)c1	-0.76%
COc1ccc(-c2cc(C(=O)N3CCN(Cc4ccc5c(c4)OCO5)CC3)on2)cc1OC	-7.64%
N#CC1=C(SCc2ccc(C#N)cc2)N=C(N)C(c2nc(-c3ccccc3)cs2)C12CCCCC2 (configuration not stated)	-0.07%
Cn1cc(S(=O)(=O)N2CCC(Cc3ccccc3)CC2)c(=O)n(C)c1=O	-1.79%
O=C(COC(=O)c1cc(S(=O)(=O)N2CCOCC2)ccc1F)NC1CC1	20.8% (active)
Cc1cccc(NC(=O)CSc2nnc(NC(=O)CN3CCOCC3)s2)c1	4.08%
CC(=O)NCC(=O)N(C)C(C(=O)Nc1ccc2c(c1)OCCO2)c1ccccc1 (configuration not stated)	1.2%
COc1ccc(NC(=O)CC2COc3ccccc3O2)c(OC)c1 (configuration not stated)	2.64%
CNc1ccc(SC#N)cc1	8.45%
CCOC(=O)[C@]12CCCC=C1N(Cc1ccc3c(c1)OCO3)C(=O)[C@H](CC(=O)NCc1cccs1)C2	23.4% (active)
COc1ccccc1-c1nn(Cc2ccccc2)cc1C(=O)N1CCN(c2ncccn2)CC1	11.3%
CN(C)[C@@H]1C(=O)C(C(N)=O)=C(O)[C@@]2(O)C(=O)C3=C(O)c4c(O)ccc(Cl)c4[C@@H](O)[C@H]3C[C@@H]12	15.9% (active)
O=S1(=O)CC(N2CCN(Cc3ccccc3F)CC2)CN1Cc1cn(Cc2ccccc2)nn1 (configuration not stated)	0.73%
N#Cc1c(NC(=O)CCCl)sc2c1CCCCC2	20% (active)
